Assay results from PubChem BioAssay (Tox21).
Results filed as inconclusive are left out. The source made the active and inactive calls. Unless noted, calls come from the whole dose curve; as a rule, active = well fitted curve in the direction sought with a large enough effect in the repeat runs; inconclusive = weak or mixed curves; inactive = no such curve, though single readings can be large; an effect the other way counts as inactive or inconclusive.

Assays:
[1] = qHTS assay to identify small molecule antagonists of the estrogen related receptor (ERR) signaling pathway from Tox21 library - cell viability counter screen (AID 1224834); note: nearly all actives have a fitted effect of over 30% in size
Procedure, shortened: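 Compounds in DMSO were pinned onto ERR cells that had been incubated for 6 h, and the plates were held at 37 C for 17.5 h. CellTiter-Fluor reagent was then added and fluorescence was measured after 30 min.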

[2] = target: Luciferin 4-monooxygenase (Photinus pyralis) (UniProt P08659); test: qHTS assay to identify small molecule inhibitors of firefly luciferase (AID 1224835); note: series mostly up to about 120 µM; nearly all actives have a fitted effect of over 25% in size
Chain of Luciferin 4-monooxygenase (Photinus pyralis) (P08659 whole entry, looked up): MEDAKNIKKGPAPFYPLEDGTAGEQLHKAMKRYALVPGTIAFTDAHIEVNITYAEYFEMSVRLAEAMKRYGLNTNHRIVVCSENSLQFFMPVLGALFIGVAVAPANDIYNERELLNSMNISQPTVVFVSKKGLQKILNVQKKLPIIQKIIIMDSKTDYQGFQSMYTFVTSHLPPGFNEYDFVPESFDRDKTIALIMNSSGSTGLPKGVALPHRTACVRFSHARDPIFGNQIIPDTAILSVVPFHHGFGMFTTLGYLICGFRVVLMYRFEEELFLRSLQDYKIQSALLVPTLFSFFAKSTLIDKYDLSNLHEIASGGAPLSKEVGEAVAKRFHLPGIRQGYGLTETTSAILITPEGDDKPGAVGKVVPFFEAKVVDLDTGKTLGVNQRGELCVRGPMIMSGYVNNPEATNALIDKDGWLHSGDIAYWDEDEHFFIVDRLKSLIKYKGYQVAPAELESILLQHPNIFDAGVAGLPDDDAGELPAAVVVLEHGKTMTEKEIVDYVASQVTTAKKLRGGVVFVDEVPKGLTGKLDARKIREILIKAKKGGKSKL
Procedure, shortened: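 Biochemical qHTS: compounds run as interplate titrations against purified firefly enzyme, with D-luciferin and ATP each at its KM concentration. Light output recorded by CCD imaging.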

[3] = qHTS assay to identify small molecule agonists of the constitutive androstane receptor (CAR) signaling pathway - cell viability counter screen (AID 1224836); note: series mostly up to about 92 µM; nearly all actives have a fitted effect of over 45% in size
Procedure, shortened: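 Compound titrations (15 concentrations) went onto HepG2-CYP2B6-hCAR cells 4 h after seeding, alongside PK11195 at a final 0.75 uM; a 23 h, 37 C/5% CO2 incubation preceded CellTiter-Fluor viability measurement.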

[4] = qHTS assay to identify small molecule antagonists of the constitutive androstane receptor (CAR) signaling pathway - cell viability counter screen (AID 1224837); note: series mostly up to about 92 µM; nearly all actives have a fitted effect of over 45% in size
Procedure, shortened: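 Cells are seeded, rested 4 hr at 37 C/5% CO2, dosed with compound (15-point series) and 50 nM CITCO, incubated a further 23 hr, and then CellTiter-Fluor reagent is added before fluorescence is read. The line is HepG2 with stable hCAR and CYP2B6-2.2kb.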

[5] = target: Nuclear receptor subfamily 1 group I member 3 (Homo sapiens) (UniProt Q14994); test: qHTS assay to identify small molecule antagonists of the constitutive androstane receptor (CAR) signaling pathway (AID 1224838);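 note: HepG2 cells stably expressing hCAR with CYP2B6 luciferase reporter stimulated by CITCO; nearly all actives have a fitted effect of over 40% in size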; note: potency is the fitted concentration of half-maximal effect
Chain of Nuclear receptor subfamily 1 group I member 3 (Homo sapiens) (Q14994 whole entry, looked up): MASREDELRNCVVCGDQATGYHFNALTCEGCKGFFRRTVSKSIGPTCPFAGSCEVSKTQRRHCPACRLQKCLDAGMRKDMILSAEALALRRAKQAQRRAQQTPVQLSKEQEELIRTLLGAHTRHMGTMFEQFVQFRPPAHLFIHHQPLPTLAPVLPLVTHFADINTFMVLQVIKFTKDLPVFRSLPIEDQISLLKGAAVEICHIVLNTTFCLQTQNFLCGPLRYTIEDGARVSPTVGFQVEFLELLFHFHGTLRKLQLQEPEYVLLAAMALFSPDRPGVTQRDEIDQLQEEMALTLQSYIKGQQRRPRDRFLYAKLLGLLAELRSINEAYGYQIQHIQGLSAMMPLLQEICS
Procedure, shortened: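 Luminescence from a CYP2B6-2.2kb promoter reporter in hCAR-expressing HepG2 cells reflects CAR signaling. Cells received compounds at 15 concentrations and 50 nM CITCO (final), then incubated 24 h at 37 C/5% CO2.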

[6] = target: Nuclear receptor subfamily 1 group I member 3 (Homo sapiens) (UniProt Q14994); test: qHTS assay to identify small molecule agonists of the constitutive androstane receptor (CAR) signaling pathway (AID 1224839);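 note: HepG2 cells stably carrying human CAR and a CYP2B6 luciferase reporter; series mostly up to about 92 µM; nearly all actives have a fitted effect of over 15% in size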
Procedure, shortened: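 In this screen, CAR-driven CYP2B6 promoter activity is measured by luminescence in HepG2-CYP2B6-hCAR cells after 24 h with test compounds and 0.75 uM PK11195 (final concentration).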

[7] = qHTS assay to identify small molecule antagonists of the estrogen related receptor signaling pathway with the pleiotropic PPARgamma coactivator (PGC) from Tox21 10K library - cell viability counter screen (AID 1224840; active = well fitted cell-killing curve with a large enough effect in the repeat runs, not every such curve was filed as active; note: nearly all actives have a fitted effect of over 40% in size)
Procedure, shortened: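 Cell viability is measured by CellTiter-Fluor fluorescence in PGC/ERR cells that receive compounds after a 6-hour attachment period and are then incubated 17.5 hours at 37 C.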

[8] = target: Thyrotropin receptor (Homo sapiens) (UniProt P16473); test: qHTS assay to identify small molecule agonists of the thyroid stimulating hormone receptor (TSHR) signaling pathway (AID 1224843; calls by dose curve; note: nearly all actives have a fitted effect of over 45% in size)
Chain of Thyrotropin receptor (Homo sapiens) (P16473 whole entry, looked up): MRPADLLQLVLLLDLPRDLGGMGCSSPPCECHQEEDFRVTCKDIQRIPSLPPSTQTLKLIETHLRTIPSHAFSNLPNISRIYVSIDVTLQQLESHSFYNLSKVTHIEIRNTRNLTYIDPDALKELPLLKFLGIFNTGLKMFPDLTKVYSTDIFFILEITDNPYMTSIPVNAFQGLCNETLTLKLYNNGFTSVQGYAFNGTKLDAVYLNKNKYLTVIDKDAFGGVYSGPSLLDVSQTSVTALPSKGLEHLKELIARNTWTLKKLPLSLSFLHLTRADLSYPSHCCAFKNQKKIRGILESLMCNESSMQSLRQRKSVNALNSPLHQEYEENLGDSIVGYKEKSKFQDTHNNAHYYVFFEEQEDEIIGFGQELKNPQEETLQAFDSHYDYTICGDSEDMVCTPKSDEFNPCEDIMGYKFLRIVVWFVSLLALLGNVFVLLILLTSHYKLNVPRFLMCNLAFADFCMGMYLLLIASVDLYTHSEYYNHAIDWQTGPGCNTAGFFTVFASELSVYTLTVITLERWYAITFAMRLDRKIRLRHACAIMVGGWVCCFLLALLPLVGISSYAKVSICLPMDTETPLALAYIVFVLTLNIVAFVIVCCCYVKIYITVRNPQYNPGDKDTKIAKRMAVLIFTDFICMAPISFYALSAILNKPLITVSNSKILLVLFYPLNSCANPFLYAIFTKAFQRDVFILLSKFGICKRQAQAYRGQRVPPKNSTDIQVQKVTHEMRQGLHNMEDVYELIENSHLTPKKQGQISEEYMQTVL
Procedure, shortened: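 HEK293/TSHR, 800 cells/well; cpd 30 min RT; add cAMP-d2 + anti-cAMP-cryptate, 1 h RT; fluorescence read on plate reader. 15-pt titration, n=3.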

[9] = qHTS assay to identify small molecule agonists of the hypoxia (HIF-1) signaling pathway - cell viability counter screen (AID 1224844; calls by dose curve; note: nearly all actives have a fitted effect of over 50% in size; note: potency is the fitted concentration of half-maximal effect)
Procedure, shortened: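 Viability counter screen: HRE-bla ME-180 cells plated 5 hrs before compound addition, treated 17 hrs at 37C and 5% CO2, then CellTiter-Glo added after the FRET reporter read; luminescence after 30 min.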

[10] = qHTS assay to identify small molecule agonists of H2AX (AID 1224845; active = well fitted activation curve with a large enough effect in the signal ratio in the repeat runs, not every such curve was filed as active; the % refers to the signal ratio)
Procedure, shortened: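 Wild-type CHO-K1 cells, plated overnight, exposed 3hr at 37C to 15 concentrations (0.76% DMSO final). Lysed, then HTRF anti-pH2AX (S139) cryptate and anti-H2AX-d2 antibodies, 24 hr room temperature; 665/620 nm emission read.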

[11] = qHTS assay to identify small molecule agonists of H2AX - cell viability counter screen (AID 1224847; calls by dose curve; note: top concentration of the series differs between compounds; nearly all actives have a fitted effect of over 30% in size)
Procedure, shortened: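 Read-out: CellTiter-Glo luminescence, 30 min RT. Cells: wild-type CHO-K1, 1000/well, 10% FBS, plated overnight at 37C. Treatment: 15 concentrations, 3 hr, 37C, 0.76% DMSO.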

[12] = qHTS RealTime-Glo MT Cell Viability Assay in HepG2 cells - 24 hour (AID 1224867); note: nearly all actives have a fitted effect of over 50% in size
Procedure, shortened: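 HepG2 cells (600/well) were dispensed with RealTime-Glo reagents, incubated 5 h at 37 °C, then treated with compounds in DMSO for up to 40 h. Nonlytic NanoLuc luminescence reflecting viable cells was read at each stated time point.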

[13] = qHTS RealTime-Glo MT Cell Viability Assay in HEK293 cells - 32 hour (AID 1224868); note: top concentration of the series differs between compounds; nearly all actives have a fitted effect of over 50% in size
Procedure, shortened: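 HEK293 cells seeded with NanoLuc/prosubstrate reagent, rested 5 h at 37 C, then dosed and kept at 37 C up to 40 h. Nonlytic real-time luminescence from viable cells read at 0, 8, 16, 24, 32 and 40 h.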

[14] = A CellTox Green Cytotoxicity Assay to monitor cytotoxicity in HEK293 cells - 0 hour (AID 1224869); note: nearly all actives have a fitted effect of over 50% in size
Procedure, shortened: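 Dead-cell fluorescence measured kinetically: asymmetric cyanine dye, HEK293, 600 cells/well, 5 h settle, 23 nL cpd/DMSO, 37 C, reads 0–40 h every 8 h.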

[15] = qHTS assay to identify small molecule agonists of the hypoxia (HIF-1) signaling pathway (AID 1224846; active = well fitted activation curve with a large enough effect in the signal ratio in the repeat runs, not every such curve was filed as active; the % refers to the signal ratio)
Procedure, shortened: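 Agonist mode reporter screen. ME-180 cells stably expressing bla under HRE control received test compounds in DMSO for 17 hrs (37C, 5% CO2), and beta-lactamase activity was then detected with the CCF4-AM FRET substrate.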
% is set by controls: 0 for no effect and ±100 for the full control effect.

CN(C)CCOC(c1ccc(Cl)cc1)c1ccccn1 (stereo unspecified)
inactive: Potency [1] | Potency [2] | outcome [3] | outcome [4] | Potency [5] | Potency [6] | outcome [7] | outcome [8] | Potency [9] | outcome [10] | Potency [11] | outcome [12] | Potency [13] | Potency [14]

CCCCNc1ccccc1
inactive: Potency [1] | Potency [2] | outcome [3] | outcome [4] | Potency [5] | Potency [6] | outcome [7] | outcome [8] | Potency [9] | outcome [15] | Potency [11] | outcome [12] | Potency [13] | Potency [14]

O=C(O)/C=C/c1ccc(/C=C/C(=O)O)cc1
inactive: Potency [1] | Potency [2] | outcome [3] | outcome [4] | Potency [5] | Potency [6] | outcome [7] | outcome [10] | outcome [15] | Potency [11] | outcome [12] | Potency [13] | Potency [14]

C1C2OC2C2C1C1CC2C2OC12 (stereo unspecified)
inactive: Potency [1] | Potency [2] | outcome [3] | outcome [4] | Potency [5] | Potency [6] | outcome [7] | Potency [9] | outcome [10] | outcome [15] | Potency [11] | Potency [13] | Potency [14]

NC(=O)CCCCC1CCSS1 (stereo unspecified)
inactive: Potency [1] | Potency [2] | outcome [3] | outcome [4] | Potency [5] | Potency [6] | outcome [7] | outcome [8] | Potency [9] | outcome [10] | outcome [15] | Potency [13] | Potency [14]

CCCCOCC(C)OCC(C)O (stereo unspecified)
inactive: Potency [1] | Potency [2] | outcome [3] | outcome [4] | Potency [5] | Potency [6] | outcome [7] | Potency [9] | outcome [10] | outcome [15] | Potency [11] | outcome [12] | Potency [13] | Potency [14]

CCN1CCCC(OC(=O)C(c2ccccc2)c2ccccc2)C1 (stereo unspecified)
inactive: Potency [1] | Potency [2] | outcome [3] | outcome [4] | Potency [5] | Potency [6] | outcome [7] | outcome [8] | outcome [10] | Potency [11] | outcome [12] | Potency [14]

CCCCc1ccc(N)cc1
inactive: Potency [1] | Potency [2] | outcome [3] | outcome [4] | Potency [5] | Potency [6] | outcome [7] | outcome [8] | outcome [10] | outcome [15] | Potency [11] | outcome [12] | Potency [14]

CC1=CC(=O)CCC1
inactive: Potency [1] | Potency [2] | outcome [3] | outcome [4] | Potency [5] | Potency [6] | outcome [7] | outcome [8] | outcome [10] | outcome [15] | Potency [11] | outcome [12] | Potency [13] | Potency [14]

CC(C)CCCCCCN
inactive: Potency [1] | Potency [2] | outcome [3] | outcome [4] | Potency [5] | Potency [6] | outcome [7] | outcome [8] | Potency [9] | outcome [10] | outcome [15] | outcome [12] | Potency [13] | Potency [14]

NCCN1CCNC1=O
inactive: Potency [1] | Potency [2] | outcome [3] | outcome [4] | Potency [5] | Potency [6] | outcome [7] | outcome [8] | Potency [9] | outcome [15] | Potency [11] | outcome [12] | Potency [13] | Potency [14]

CC(CCO)CCCC(C)(C)O (stereo unspecified)
inactive: Potency [1] | Potency [2] | outcome [3] | outcome [4] | Potency [6] | outcome [7] | Potency [9] | outcome [10] | outcome [15] | outcome [12] | Potency [14]
active: Potency [5] 27.3 µM

CCN(CC)C(=O)c1ccc(O)c(OC)c1
inactive: Potency [1] | Potency [2] | outcome [3] | outcome [4] | Potency [5] | Potency [6] | outcome [7] | Potency [9] | outcome [10] | Potency [11] | outcome [12] | Potency [13] | Potency [14]

CCCC(C)CO (stereo unspecified)
inactive: Potency [1] | Potency [2] | outcome [3] | outcome [4] | Potency [5] | Potency [6] | outcome [7] | outcome [8] | outcome [15] | Potency [11] | outcome [12] | Potency [13] | Potency [14]

NCC[C@H](O)C(=O)N[C@@H]1C[C@H](N)[C@@H](O[C@H]2O[C@H](CN)[C@@H](O)[C@H](O)[C@H]2O)[C@H](O)[C@H]1O[C@H]1O[C@H](CO)[C@@H](O)[C@H](N)[C@H]1O
inactive: viability change, negative = cytotoxic [1] 0.879% [at 0.349 µM] | activity change, negative = inhibition [2] -1.73% [at 0.435 µM] | viability change, negative = cytotoxic [3] 2.17% [at 0.349 µM] | activity change, negative = cytotoxicity [4] 3.03% [at 0.349 µM] | activity, negative = inhibition [5] -4.74% [at 0.349 µM] | activation [6] 1.57% [at 0.349 µM] | viability change, negative = cytotoxic [7] 1.22% [at 0.349 µM] | activation [8] -3.02% [at 0.349 µM] | activity change, negative = cytotoxicity [9] 3.37% [at 0.29 µM] | activation (H2AX phosphorylation) [10] 0.216% [at 0.582 µM] | activity change, negative = cytotoxicity [11] 2.46% [at 0.582 µM] | activity change, negative = cytotoxicity [12] 1.55% [at 0.29 µM] | activity change, negative = cytotoxic [13] 4.99% [at 0.29 µM] | cytotoxicity [14] -5.15% [at 0.29 µM]

O=C(O)c1ccccc1S
inactive: Potency [1] | Potency [2] | outcome [3] | outcome [4] | Potency [5] | Potency [6] | outcome [7] | outcome [8] | Potency [9] | Potency [11] | outcome [12] | Potency [13] | Potency [14]

CCN1CCCC1CNC(=O)c1cc(S(N)(=O)=O)ccc1OC (stereo unspecified)
inactive: Potency [1] | Potency [2] | outcome [3] | outcome [4] | Potency [5] | Potency [6] | outcome [7] | outcome [8] | outcome [10] | Potency [11] | outcome [12] | Potency [14]
active: Potency [9] 17.4 µM

NC1CCN(c2cccc(Cl)n2)CC1
inactive: Potency [1] | Potency [2] | outcome [3] | outcome [4] | Potency [5] | Potency [6] | outcome [7] | Potency [9] | outcome [10] | Potency [11] | outcome [12] | Potency [13] | Potency [14]

CCN(CC)S(=O)(=O)c1ccc(C(=O)O)cc1
inactive: Potency [1] | Potency [2] | outcome [3] | outcome [4] | Potency [5] | Potency [6] | outcome [7] | outcome [8] | outcome [10] | outcome [15] | outcome [12] | Potency [14]
